Compounds without any hit were thinned out: in the full panel of roughly 83,000, 20% have a hit.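 In brief: 96-well plates, 48 h treatment, single concentration, percent growth endpoint.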 Unmarked numbers belong to inactive results. The source made the active and inactive calls.
Each compound was assayed on A549/ATCC NSCLC (assay: NCI-60 one-dose screen, 48 h (100 = growth as untreated, 0 = no growth, -100 = all killed)). Conditions: 10 µM unless noted.
Procedure: Growth inhibition of the A549/ATCC human Non-Small Cell Lung tumor cell line is measured as a screen for anti-cancer activity. Cells are grown in 96 well plates and exposed to the test compound for 48 hours. Compounds are tested at a single concentration, which is 10^-5 M for most compounds. The reported endpoint is percent growth (GI% or GIPRCNT), where numbers from 0 - 100% represent growth inhibition, and numbers from -100% - 0 represent cell death. For example, a value of 40 represents 60% growth inhibition. A value of 0 means no net growth occurred over the course of the experiment. A value of -40 indicates 40% of cells at the beginning of the experiment died by the end of the experiment. A value of -100 means all cells are dead at the end of the experiment.
NCI-60 Human Tumor Cell Lines Screen was performed using the standard one-dose NCI protocol, which is described in more detail at https://dtp.cancer.gov/discovery_development/nci-60/default.htm.
Compounds with GIPRCNT values below 10 were considered active. Activity score was based on GIPRCNT using the following formula: […]
Score is 0 for GIPRCNT values of 100 or above, 50 for GIPRCNT values of 0, and 100 for GIPRCNT values of -100.
`c1cc(-c2ccc3c(c2)OCO3)n2nccc2n1` showed a growth of 99.2%.
`CCCCC[C@@H]1Cc2cc(O)c(C(=O)O)c3c2[C@H](C[C@@]2(CCCO2)O3)O1` was tested, and the growth was 105%.
For `COC(=O)[C@H]1[C@H](OC)[C@@H](OC(=O)/C=C/c2ccncc2)CC2CN3CCc4c([nH]c5cc(OC)ccc45)[C@@H]3C[C@@H]21` (stereo not given in full), the growth was 82.9%.
For `COc1ccc(/C=C/C(=O)c2ccc(B(O)O)cc2)cc1O`, the growth was 66.3%.
Work on `COc1ccc(NC(=O)CSc2nc3ccccc3c(=O)n2Cc2cc(OC)c(OC)c(OC)c2)cc1` yielded a growth of 99.3%.
Compound `CCCCC(N)(C(=O)O)C1CCCC1` (stereo not given) has a growth of 94.4%.
`O=[N+]([O-])c1cccc(-c2cc(-c3cc(Br)ccc3O)[nH]n2)c1` gave a growth of 21.7%.
Work on `COc1cc(C2C=C(C)N=C3SC(C)=NN32)cc(OC)c1OC` (stereo not given) yielded a growth of 103%.
Compound `N#Cc1ccc(NC(=O)c2ccc3cccnc3c2O)cc1` has a growth of 15.1%.
In the case of `C=C1C(=O)O[C@H]2[C@H]1CC/C(COC(=O)NCCc1ccc(Br)cc1)=C\CC[C@@]1(C)O[C@@H]21`, the growth is reported as 77.8%.
`NS(=O)(=O)c1ccc(NCC(=O)Nc2ccc(-c3nc4ccccc4s3)cc2)cc1` showed a growth of 92.6%.
Work on `CCC1CCc2nc3sc(C(=O)Nc4cccc(C)c4)c(N)c3cc2C1` (stereo not given) yielded a growth of 77.3%.
For `CCn1cc(C2NC(=O)c3cc(F)ccc3N2)c2cccc(Cl)c21` (stereo not given), the growth was 3.82% (active).
In the case of `CC/C(=C(\c1ccc(O)cc1)c1ccc(OCCN(C)CCN(C)C(=O)CCC(=O)c2c(C)[nH]c(/C=C3\N=C(c4ccc[nH]4)C=C3OC)c2C)cc1)c1ccccc1`, the growth is reported as 76.4%.
Compound `C=C1C(=O)O[C@H]2[C@H]1CC/C(COC(=O)NCc1ccc(OC)cc1)=C\CC[C@@]1(C)O[C@@H]21` has a growth of 69.1%.
For `COc1ccc2c(c1)NC(=O)CN2c1nc(C)nc2ccccc12`, the growth was 21.3%.
`COc1ccc(C(=O)/C=C/c2cccc([N+](=O)[O-])c2)c(OC)c1` gave a growth of 27.6%.
With `Clc1ccc(/C=C/c2nc(N3CCOCC3)c3nc(Cl)c(Cl)cc3n2)cc1` the growth was 107%.
In the case of `Cc1nc(Nc2cccnc2)sc1C(=O)/C=C/c1ccc(F)cc1`, the growth is reported as 25.2%.
In the case of `O=C(Nc1ccc(I)cc1)c1cccc([N+](=O)[O-])c1O`, the growth is reported as 14.5%.
For `C=CCN=C1NC(=O)/C(=C/c2cc(C(C)(C)C)c(O)c(C(C)(C)C)c2)S1`, the growth was 63.4%.
In the case of `CCOc1ccc(/C=C/C=N/NC(N)=S)cc1`, the growth is reported as 86.1%.
`C=C1C(=O)O[C@H]2[C@H]1CC/C(COC(=O)NCCc1cccc(OC)c1)=C\CC[C@@]1(C)O[C@@H]21` gave a growth of 79.2%.
`O=Nc1c(-c2c(O)[nH]c3ccc([N+](=O)[O-])cc23)[nH]c2ccc(O)cc12` gave a growth of 10.6%.
With `COc1cc2c(cc1OC)C1(C)N(CC2)C(=O)OC1(C)C` (stereo not given) the growth was 102%.
Compound `O=S(=O)(O)CCl` has a growth of 103%.
`CCCCn1c(=O)c(C2CNC(=O)c3ccccc3N2)cc2ccccc21` (stereo not given) was tested, and the growth was 97.1%.
For `CCC1CCc2nc3sc(C(=O)Nc4ccccc4F)c(N)c3cc2C1` (stereo not given), the growth was 79.5%.
`O=C(c1ccncc1)N1N=C(c2ccc(Cl)cc2)CC1c1c[nH]c2ccccc12` (stereo not given) gave a growth of 95%.
In the case of `COc1cc(NC(=O)CCl)ccc(=O)c1`, the growth is reported as 84.5%.
In the case of `CC(C)C(C(=O)CCN(C)C)c1ccc(Cl)cc1` (stereo not given), the growth is reported as 61.6%.
In the case of `Nc1c(C(=O)Nc2ccccc2)sc2nc3c(cc12)CCC3`, the growth is reported as 91.2%.
Compound `CC[C@]1(O)C[C@@H]2CN(Cc3c([nH]c4ccccc34)[C@@](C(=O)OC)(c3cc4c(cc3OC)N(C)[C@H]3[C@@](O)(C(=O)OC)[C@H](OC(C)=O)[C@]5(CC)[C@@H]6C[C@@H]6CN6CC[C@]43[C@@H]65)C2)C1` has a growth of 22.2%.
Work on `Cc1ccc(C2=NN(c3ccc(S(=O)(=O)NC(=O)NCc4ccccc4)cc3)C(c3ccc(N(C)C)cc3)C2)c(C)c1` (stereo not given) yielded a growth of 22.1%.
`CCN(Cc1ccc(CN(CC)C(=O)C(Cl)(Cl)Cl)cc1)C(=O)C(Cl)(Cl)Cl` showed a growth of 79.2%.
Work on `COc1cccc(-c2nc3sccn3c2-c2ccnc(NCCCNS(=O)(=O)c3ccccc3)n2)c1` yielded a growth of 51.8%.
Work on `Nc1c(C(=O)Nc2cccc(Cl)c2Cl)sc2nc3c(cc12)C(=O)CCC3` yielded a growth of 37.5%.
`Cc1cc(C)c(NC(=O)c2sc3nc4c(cc3c2N)CN(Cc2ccccc2)CC4)c(C)c1` showed a growth of 30.3%.
`COc1cccc(-c2nc3sccn3c2-c2ccnc(NCCNS(=O)(=O)c3ccccc3)n2)c1` was tested, and the growth was 64.8%.
`CCCCCCC[C@@H](O)CC(=O)N[C@H](CCCCN)C(=O)N[C@H](Cc1c[nH]c2ccccc12)C(=O)NC(CCCCN)C(=O)N[C@H](CC(C)C)C(=O)N[C@H](Cc1ccccc1)C(=O)N[C@H](CCCCN)C(=O)N[C@H](CCCCN)C(=O)N[C@H](CC(C)C)C(=O)N1CCCC1C(=O)N[C@H](CCCCN)C(=O)N[C@H](Cc1ccccc1)C(=O)N[C@H](CC(C)C)C(=O)N[C@H](Cc1c[nH]cn1)C(=O)N[C@H](CC(C)C)C(=O)N[C@H](C)C(=O)N[C@H](CCCCN)C(=O)N[C@H](CCCCN)C(=O)N[C@H](Cc1ccccc1)C(=O)O` (stereo not given in full) was tested, and the growth was -47.3% (active).

— PubChem BioAssay (NCI)
